From the supplement of paper PMC12067926

Key:
Experiment in all cases: relative growth (AUC of 72 h growth curve relative to DMSO control, dAUC) (ratio); higher = more growth (less inhibition), active = hit call of the paper
Conditions in all cases: 20 µM;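 active = growth AUC significantly below the DMSO wells by Dunnett test; inactive = the rest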
[1] = test system: Aeromonas 1 (Aeromonas sp. AE235)
Method in brief: (§1)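 Whole sediment communities and bacterial isolates from Icelandic stream sediments and Silwood Park soil were brought to carrying capacity in Luria–Bertani medium. They were then diluted 1:100 into 96-well plates with each chemical at 20 µM in 1% DMSO, and A600 was recorded every hour for 72 h. The area under each growth curve, integrated by spline, was averaged across three biological replicates. This figure, divided by the mean of the DMSO controls, gives relative growth (dAUC).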

[2] = test system: Aeromonas 2 (Aeromonas sobria)
Method in brief: as §1

[3] = test system: Aeromonas 3 (Aeromonas popoffii)
Method in brief: as §1

[4] = test system: Argrobacterium 1 (Agrobacterium sp.)
Method in brief: as §1

[5] = test system: Arthrobacter 1 (Arthrobacter humicola)
Method in brief: as §1

[6] = test system: Arthrobacter 2 (Arthrobacter humicola)
Method in brief: as §1

[7] = test system: Arthrobacter 3 (Arthrobacter sp.)
Method in brief: as §1

Community 4 = test system: Community 4
Method in brief: as §1

Community 6 = test system: Community 6
Method in brief: as §1

Community 7 = test system: Community 7
Method in brief: as §1

Community 8 = test system: Community 8
Method in brief: as §1

Community 9 = test system: Community 9
Method in brief: as §1

[8] = test system: Flavobacterium 1 (Flavobacterium glaciei)
Method in brief: as §1

[9] = test system: Flavobacterium 2 (Flavobacterium succinicans)
Method in brief: as §1

[10] = test system: Hymenobacter 1 (Hymenobacter glaciei)
Method in brief: as §1

[11] = test system: Microbacterium 1 (Microbacterium arborescens)
Method in brief: as §1

[12] = test system: Neobacillus 1 (Neobacillus soli)
Method in brief: as §1

[13] = test system: Oryzobacter 1 (Oryzobacter terrae)
Method in brief: as §1

[14] = test system: Paenibacillus 1 (Paenibacillus castaneae)
Method in brief: as §1

Row | SMILES | relative growth [1] | relative growth [2] | relative growth [3] | relative growth [4] | relative growth [5] | relative growth [6] | relative growth [7] | relative growth (Community 4) | relative growth (Community 6) | relative growth (Community 7) | relative growth (Community 8) | relative growth (Community 9) | relative growth [8] | relative growth [9] | relative growth [10] | relative growth [11] | relative growth [12] | relative growth [13] | relative growth [14]
1 | CC(C1CC1)C(O)(Cn1cncn1)c1ccc(Cl)cc1 (centres undefined) | 0.97 (inactive) | 0.942 (inactive) | 0.964 (inactive) | 1.09 (inactive) | 0.89 (inactive) | 0.961 (inactive) | 0.944 (inactive) | 1.01 (inactive) | 1.02 (inactive) | 1.02 (inactive) | 1.04 (inactive) | 0.989 (inactive) | 0.999 (inactive) | 0.955 (inactive) | 1.03 (inactive) | 0.987 (inactive) | 0.985 (inactive) | 0.982 (inactive) | 0.959 (inactive)
2 | O=C1c2ccccc2C(=O)N1SC(Cl)(Cl)Cl | 1.04 (inactive) | 0.951 (inactive) | 0.992 (inactive) | 1.04 (inactive) | 1.04 (inactive) | 0.994 (inactive) | 1.1 (inactive) | 0.962 (inactive) | 0.721 (inactive) | 0.943 (inactive) | 0.913 (inactive) | 1.01 (inactive) | 1.05 (inactive) | 0.983 (inactive) | 1.11 (inactive) | 1.02 (inactive) | 1.07 (inactive) | 0.988 (inactive) | 1.02 (inactive)
3 | CC[C@H](C)[C@H]1O[C@]2(C=C[C@@H]1C)C[C@@H]1C[C@@H](C/C=C(\C)[C@@H](O[C@H]3C[C@H](OC)[C@@H](O[C@H]4C[C@H](OC)[C@@H](O)[C@H](C)O4)[C@H](C)O3)[C@@H](C)/C=C/C=C3\CO[C@@H]4[C@H](O)C(C)=C[C@@H](C(=O)O1)[C@]34O)O2.CO[C@H]1C[C@H](O[C@H]2[C@H](C)O[C@@H](O[C@@H]3/C(C)=C/C[C@@H]4C[C@@H](C[C@]5(C=C[C@H](C)[C@@H](C(C)C)O5)O4)OC(=O)[C@@H]4C=C(C)[C@@H](O)[C@H]5OC/C(=C\C=C\[C@@H]3C)[C@]54O)C[C@@H]2OC)O[C@@H](C)[C@@H]1O | 0.949 (inactive) | 0.927 (inactive) | 1.06 (inactive) | 1.11 (inactive) | 0.181 (active) | 0.00817 (active) | 0.16 (active) | 0.808 (inactive) | 0.662 (active) | 1.17 (inactive) | 0.963 (inactive) | 0.624 (active) | 0.139 (active) | 0.975 (inactive) | 0.9 (inactive) | 0.963 (inactive) | 0.893 (inactive) | 0.286 (active) | 0.317 (active)
4 | CC1COC(Cn2cncn2)(c2ccc(Oc3ccc(Cl)cc3)cc2Cl)O1 (centres undefined) | 1.08 (inactive) | 1.03 (inactive) | 1.02 (inactive) | 1.04 (inactive) | 0.741 (inactive) | 0.223 (active) | 0.348 (active) | 1.2 (inactive) | 1.06 (inactive) | 1.02 (inactive) | 1.01 (inactive) | 1.21 (inactive) | 0.367 (active) | 0.988 (inactive) | 0.956 (inactive) | 0.936 (inactive) | 1.08 (inactive) | 1.16 (inactive) | 0.872 (inactive)
5 | ClC1C(Cl)C(Cl)C(Cl)C(Cl)C1Cl (centres undefined) | 1.02 (inactive) | 0.964 (inactive) | 0.994 (inactive) | 1 (inactive) | 1.04 (inactive) | 0.837 (inactive) | 0.909 (inactive) | 0.976 (inactive) | 0.931 (inactive) | 1.03 (inactive) | 0.993 (inactive) | 0.963 (inactive) | 0.862 (inactive) | 0.932 (inactive) | 0.999 (inactive) | 1.01 (inactive) | 0.941 (inactive) | 1.13 (inactive) | 0.961 (inactive)
6 | C[C@@H]1[C@@H](c2ccc(Cl)cc2)SC(=O)N1C(=O)NC1CCCCC1 | 1.02 (inactive) | 1.02 (inactive) | 1.01 (inactive) | 1.04 (inactive) | 0.906 (inactive) | 0.925 (inactive) | 1.02 (inactive) | 0.946 (inactive) | 1.02 (inactive) | 1.05 (inactive) | 1.05 (inactive) | 1.05 (inactive) | 0.937 (inactive) | 1.02 (inactive) | 1.12 (inactive) | 1.04 (inactive) | 1.06 (inactive) | 0.912 (inactive) | 1.02 (inactive)
7 | CCOCn1c(-c2ccc(Cl)cc2)c(C#N)c(Br)c1C(F)(F)F | 0.988 (inactive) | 0.989 (inactive) | 1.01 (inactive) | 0.978 (inactive) | 1.14 (inactive) | 0.829 (inactive) | 0.987 (inactive) | 1.07 (inactive) | 0.99 (inactive) | 1.06 (inactive) | 1.05 (inactive) | 1.03 (inactive) | 1.03 (inactive) | 0.988 (inactive) | 0.993 (inactive) | 0.996 (inactive) | 0.979 (inactive) | 1 (inactive) | 0.978 (inactive)
8 | CC(C)OC(=O)Nc1cccc(Cl)c1 | 0.932 (inactive) | 0.969 (inactive) | 1.05 (inactive) | 0.93 (inactive) | 0.95 (inactive) | 1 (inactive) | 0.964 (inactive) | 1.11 (inactive) | 1.13 (inactive) | 1.07 (inactive) | 1.01 (inactive) | 1.09 (inactive) | 0.971 (inactive) | 1.03 (inactive) | 1.09 (inactive) | 1.04 (inactive) | 1.09 (inactive) | 0.999 (inactive) | 1.12 (inactive)
9 | COc1ccc(C(=CC(=O)N2CCOCC2)c2ccc(Cl)cc2)cc1OC (mixture of isomers) | 0.973 (inactive) | 0.993 (inactive) | 0.998 (inactive) | 1.03 (inactive) | 1.06 (inactive) | 0.983 (inactive) | 0.973 (inactive) | 1.07 (inactive) | 0.974 (inactive) | 0.947 (inactive) | 0.986 (inactive) | 1.03 (inactive) | 1.07 (inactive) | 0.979 (inactive) | 1.05 (inactive) | 1.03 (inactive) | 1.02 (inactive) | 1.12 (inactive) | 0.961 (inactive)
10 | CON(C)C(=O)Nc1ccc(Cl)c(Cl)c1 | 0.924 (inactive) | 0.996 (inactive) | 0.996 (inactive) | 0.869 (inactive) | 0.952 (inactive) | 0.595 (active) | 0.929 (inactive) | 0.943 (inactive) | 0.995 (inactive) | 1.01 (inactive) | 1.07 (inactive) | 1.03 (inactive) | 1.01 (inactive) | 0.923 (inactive) | 0.961 (inactive) | 1.05 (inactive) | 0.908 (inactive) | 1.04 (inactive) | 1 (inactive)
11 | CSc1nc(NC(C)C)nc(NC(C)C)n1 | 0.966 (inactive) | 0.971 (inactive) | 0.983 (inactive) | 1.03 (inactive) | 1.03 (inactive) | 0.956 (inactive) | 1.07 (inactive) | 0.933 (inactive) | 0.922 (inactive) | 1.02 (inactive) | 0.97 (inactive) | 0.97 (inactive) | 1.02 (inactive) | 0.946 (inactive) | 0.914 (inactive) | 1.02 (inactive) | 0.987 (inactive) | 0.978 (inactive) | 0.877 (inactive)
12 | CC(C)CC(C)c1sccc1NC(=O)c1cn(C)nc1C(F)(F)F (centres undefined) | 0.935 (inactive) | 0.946 (inactive) | 0.994 (inactive) | 0.855 (inactive) | 0.87 (inactive) | 0.885 (inactive) | 0.936 (inactive) | 0.78 (inactive) | 0.806 (inactive) | 1.06 (inactive) | 1.01 (inactive) | 0.916 (inactive) | 1.02 (inactive) | 0.921 (inactive) | 0.945 (inactive) | 0.937 (inactive) | 0.924 (inactive) | 1.2 | 0.906 (inactive)
13 | COC(=O)N(C(=O)N1CO[C@@]2(C(=O)OC)Cc3cc(Cl)ccc3C2=N1)c1ccc(OC(F)(F)F)cc1 | 0.96 (inactive) | 0.963 (inactive) | 0.971 (inactive) | 1.03 (inactive) | 1 (inactive) | 0.972 (inactive) | 1.02 (inactive) | 1.03 (inactive) | 0.974 (inactive) | 1.01 (inactive) | 1.02 (inactive) | 1.01 (inactive) | 1.1 (inactive) | 0.979 (inactive) | 1.05 (inactive) | 1.04 (inactive) | 1.03 (inactive) | 1.09 (inactive) | 0.948 (inactive)
14 | COP(=S)(OC)Oc1ccc(SC)c(C)c1 | 1.02 (inactive) | 0.974 (inactive) | 1.03 (inactive) | 1.05 (inactive) | 1.17 (inactive) | 0.942 (inactive) | 1.01 (inactive) | 0.985 (inactive) | 1.05 (inactive) | 0.973 (inactive) | 1 (inactive) | 1.02 (inactive) | 0.934 (inactive) | 0.998 (inactive) | 1.01 (inactive) | 0.99 (inactive) | 0.955 (inactive) | 1.02 (inactive) | 1.02 (inactive)
15 | CCNc1nc(Cl)nc(NC(C)C)n1 | 0.965 (inactive) | 0.972 (inactive) | 0.992 (inactive) | 1.01 (inactive) | 0.902 (inactive) | 1.03 (inactive) | 0.968 (inactive) | 1.05 (inactive) | 1.01 (inactive) | 1.01 (inactive) | 1.01 (inactive) | 1 (inactive) | 1.05 (inactive) | 0.972 (inactive) | 1.06 (inactive) | 1.02 (inactive) | 1.03 (inactive) | 0.998 (inactive) | 1.01 (inactive)
16 | CC(C)N1C(=O)c2ccccc2NS1(=O)=O | 0.965 (inactive) | 0.994 (inactive) | 0.991 (inactive) | 0.998 (inactive) | 1.03 (inactive) | 1.05 (inactive) | 1.13 (inactive) | 0.932 (inactive) | 0.962 (inactive) | 1.02 (inactive) | 0.996 (inactive) | 1.01 (inactive) | 1.09 (inactive) | 1.02 (inactive) | 1.09 (inactive) | 0.977 (inactive) | 1.04 (inactive) | 1.02 (inactive) | 0.96 (inactive)
